# In PubChem BioAssay AID1347416 (National Center for Advancing Translational Sciences (NCATS), 2020):
# Out of some 4,100 compounds screened, about 1,600 (39%) were called active. Inconclusive results (about 25%) are left out. Some of the results follow. A number with no mark means an inactive call. Calls come from the whole dose curve; as a rule, active = well fitted inhibition curve with a large enough effect; inconclusive = small, poorly fitted or top-dose-only effect; inactive = no such curve, though single readings can be large or run the other way.
# Test: qHTS Validation assay for Inhibitors of Plasmodium falciparum Dd2 growth in vitro; note: nearly all actives have a fitted effect of over 70% in size
# Settings: P. falciparum Dd2 in RBCs, SYBR Green growth, 72 h; series mostly up to 28.7 µM; activity change, negative = inhibition: at the top concentration
# Summary of the method: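 P. falciparum Dd2-infected red blood cells (2.5% hematocrit, 0.3% parasitemia) grown 72 h at 37 °C under 5% O2 with compounds in a titration, 29 uM to 0.5 nM final. Growth read as SYBR Green-1 fluorescence after ~16 h lysis; artesunate 300 nM as positive control.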
# % is set by controls: 0 for no effect and ±100 for the full control effect; potency is the fitted concentration of half-maximal effect.
SMILES,"activity change, negative = inhibition",Potency
Cc1ccc(NC(=O)Cn2ccnc2)cc1C,49.5%,
CN(C)c1cccc(-c2nccc3c(=O)cc(-c4cn[nH]c4)oc23)c1,-2.52% [at 43.1 µM],
O=C1Nc2ccccc2C12Nc1ccccc1-c1nc3ccccc3n12 (centres undefined),,6.68 µM (active)
COc1ccc(S(=O)(=O)N2CCC3(CC2)OCCN3S(=O)(=O)c2c(C)cc(C)cc2C)cc1,,2.66 µM (active)
COc1cc(OC)c(NC2=CC(=O)C(=O)c3ccccc32)cc1Cl,,2.99 µM (active)
CCC(C)c1ccc(O)c(NC(=O)c2cncc(Br)c2)c1 (centres undefined),,2.99 µM (active)
CCN(CC)CCN1C(=O)c2ccccc2NC1c1ccc(Br)cc1 (centres undefined),,1.5 µM (active)
CCCC(=O)NCCc1noc(-c2ccccc2)n1,30.7%,
CN(CCc1ccccn1)c1ccc(-c2nc(COc3ccccc3)no2)cn1,-8.59%,
COc1ccc(Nc2ccccc2NC(=O)c2ccccc2Br)cc1,,5.96 µM (active)
c1csc(-c2cn3ccc4ccccc4c3n2)c1,22.6%,
COc1ccc(NC(=O)C(c2ccc(Cl)cc2)C(C)C)cn1 (centres undefined),,1.88 µM (active)
Cc1ccc(NC(=O)c2c(C)oc3ccc(O)c(CN4CCCCCC4)c23)cc1,,2.11 µM (active)
CC(=O)Nc1cccc(C(=O)NC2CCCN(c3cc(-c4ccc(Cl)cc4)[nH]n3)C2)c1 (centres undefined),-18.7%,
CN(C)CC1(O)CCC2(CCN(C(=O)c3nccc4ccccc34)CC2)CC1,6.94%,
Cc1ccc(Cl)cc1NC(=O)c1cc2ccccc2cc1O,,1.5 µM (active)
Cc1cc(Nc2ccc(C)c(C)c2)n2nc(C)nc2n1,,4.73 µM (active)
O=C(NC1CC1)C1COC2(CCN(C(=O)c3ccc(F)cc3)CC2)N1C(=O)c1cccc(F)c1 (centres undefined),-4.58%,
COC(=O)[C@H]1[C@H]2C[C@@H]3c4[nH]c5cc(OC)ccc5c4CCN3C[C@H]2C[C@@H](OC(=O)/C=C/c2cc(OC)c(OC)c(OC)c2)[C@@H]1OC,,5.31 µM (active)
CCN(C(=O)CSc1nc(-c2ccc(C(C)C)cc2)no1)c1ccccc1,,0.944 µM (active)
COC[C@@H]1CN(C(=O)c2cccc(OC(F)(F)F)c2)C[C@H]1C(N)=O,2.91%,

SMILES,"activity change, negative = inhibition",Potency
Cc1noc(C)c1-c1cc2c(cc(C)n2CCN(C)C)c(-c2cccc(O)c2)n1,,17.2 µM (active)
O=C(CC1C(=O)NCCN1Cc1cccc(Oc2ccccc2)c1)NCc1ccco1 (centres undefined),45.2%,
COc1ccc2cc1Nc1ccc(cc1)C[C@H](NCc1ccc(C)o1)C(=O)N(C)[C@@H](C(=O)NCc1ccccc1)C2,,5.31 µM (active)
Cc1ccccc1CN1CCc2nc(C(=O)NCCOc3ccccc3)oc2CC1,21.9% [at 43.1 µM],
COC(=O)CSc1nc2c(c(-c3ccco3)c1C#N)CCCC2,10.9%,
CN(CC1CCOC1)C(=O)Nc1ccc(Br)cc1 (centres undefined),-2.76%,
N=c1c2c(n(Cc3ccc(F)cc3)c3c1CCC3)CCCC2,,2.99 µM (active)
c1cncc(-c2nnc(-c3cccnc3)nn2)c1,189%,
O=C1Cc2c(-c3ccc(Oc4ccccc4)cc3)n[nH]c2CN1Cc1ccccc1F,-12.3% [at 43.1 µM],
O=C(C1=C[C@H](c2csc3ccccc23)C[C@H](OCCCCO)O1)N1CCN(Cc2ccc3c(c2)OCO3)CC1,,13.3 µM (active)
CNC(=O)c1ccsc1NC(=O)CCS(=O)(=O)c1ccccc1,23.9%,
CCOc1ccc(CC(=O)N[C@@H]2CN(c3ncccn3)C[C@H]2CN(C)C)cc1,-5.61%,
COCCn1cnc2ccc(-c3ccccc3)nc2c1=O,-1.86% [at 57.5 µM],
COc1ncccc1-c1nc(-c2c(C)noc2C)cc2c1cc(-c1ccccc1)n2C,,13.7 µM (active)
COc1ccccc1CN1CCC(CNC(=O)c2cnn(-c3cccc(Cl)c3)c2C2CCN(C(=O)OC(C)(C)C)CC2)CC1,,7.5 µM (active)
Cc1ccc(CN2CCCN(Cc3ccncc3)C(c3ccccc3)CC(=O)NCC2)o1 (centres undefined),,7.5 µM (active)
COc1ccc(CN2CCC(CO)(CCCc3ccccc3)CC2)c(Cl)c1OC,,8.41 µM (active)
NC1CC(c2cc(N3CCCN(C(=O)c4ccoc4)CC3)ncn2)C1 (centres undefined),45.1%,
CCN1c2cc(C(=O)Nc3cccc(Cl)c3)ccc2C(=O)N2CCCCC21 (centres undefined),8.46%,
CCCN1CCN(C(=O)c2cc3c(s2)CCN(C(=O)c2ccc(F)cc2)C3)CC1,-26.7%,
CCCN1C(=O)Cc2cc(C(=O)NCc3ccc(C)c(C)c3)ccc21,-22.2%,

SMILES,"activity change, negative = inhibition",Potency
COc1ccc(Nc2c(-c3cc(Br)ccc3O)nc3ncccn23)cc1OC,,4.73 µM (active)
CC(C)(C)C(=O)NC(=S)Nc1ccccc1N1CCCC1,-6.71%,
Cc1ccccc1NC(=O)c1c(NC(=O)c2ccco2)sc2c1CCC(C(C)(C)C)C2 (centres undefined),,13.3 µM (active)
COc1cncc(-c2cc(C(=O)NCc3cccnc3)c3c(c2)N(C)CCO3)c1,9.35% [at 43.1 µM],
COc1cccc(CNC(=O)[C@@H]2C[C@@H](O)CN2C2CCN(C(=O)c3ccc(OC)c(F)c3)CC2)c1,0.134%,
CCN1CCN(C(=O)c2ccc(-c3nnc4ccc(NC(=O)C5CC5)cn34)cc2)CC1,,6.68 µM (active)
CCCN(CCC)CCCNC(=S)Nc1ccc2nc(N3CCCC3)cc(C)c2c1,-17.7%,
COc1cccc(CC(=O)N2CCCC(CN3CCCC3)CC2)c1 (centres undefined),,15 µM (active)
COc1ccc(NC(=O)N2CCCC(Cn3cnc4cccnc43)C2)cc1Cl (centres undefined),25.8%,
CCN1c2cc(C(=O)Nc3ccc4c(c3)CCC4)ccc2C(=O)N2CCCCC21 (centres undefined),-10%,
CS(=O)(=O)N1CCC(OC2CCN(C(=O)Nc3cc(F)ccc3F)CC2)CC1,11.4%,
Cc1cccc(CNCc2ccccc2OCC(O)CN2CCSCC2)c1 (centres undefined),,1.5 µM (active)
COc1ccc(-c2cc(-c3cccc(NC(C)=O)c3)cn3cncc23)cn1,,21.7 µM (active)
O=C(Cc1cccc(F)c1)N1CCC(Oc2ccccc2-c2nc(C3CC3)no2)C1 (centres undefined),-21.5%,
C[C@]1(CO)[C@H]2Cc3sc(NC(=O)c4cccc(F)c4)nc3[C@@H](CC(=O)N3CCOCC3)[C@]2(C)CC[C@H]1O,,8.41 µM (active)
CC1(c2ccccc2)N(Cc2cccnc2)C(=O)OC12CCN(C(=O)Cc1ccc(Cl)cc1)CC2 (centres undefined),,13.3 µM (active)
COc1ccc(OC)c(C2CCN(c3ncncn3)C2)c1 (centres undefined),20.9%,
CCOc1ccc(C(C)NC(=S)NC2CCCCC2)cc1OCC (centres undefined),,0.211 µM (active)
CCc1cc2c(Sc3nc4ccccc4s3)ncnc2s1,,1.5 µM (active)
Cc1cc(-c2ccc(S(=O)(=O)Nc3cc(Cl)ccc3C)s2)on1,7.99%,
COc1ccc(CNC(=O)C2=C(C)C(=O)OC23CCC(C)CC3)cc1 (centres undefined),4.46%,

SMILES,"activity change, negative = inhibition",Potency
O=C([C@@H]1C[C@H](F)CN1C(=O)Nc1cccc(Cl)c1)N1CCCCC1,9.66%,
CCOc1ccccc1Nc1nc2ccccc2nc1NS(=O)(=O)c1ccc(Cl)cc1,-48.2%,
CC(C)C(=O)N1Cc2ccccc2CC2(CCCN(CC3CCCCC3)C2)C1 (centres undefined),,0.0531 µM (active)
Cc1cccc(N(C)S(=O)(=O)c2nnc(NC(=O)C(C)Oc3ccccc3)s2)c1 (centres undefined),-12.3%,
Cc1cccc(CC(=O)N2CCCC(n3cc(-c4nc(-c5ccccc5)no4)nn3)C2)c1 (centres undefined),-19.8%,
CN(C)c1nc2c(c(=O)[nH]1)CCN(Cc1ccccc1Br)CC2,,9.44 µM (active)
COc1ccccc1CN(C)C1CCCc2ccccc21 (centres undefined),-0.478% [at 43.1 µM],
CCOc1ccccc1C(=O)N1CC(=O)Nc2ccc(Cl)cc2C1c1ccccc1 (centres undefined),,9.44 µM (active)
Cc1nn(-c2ccccc2)nc1C(=O)Oc1cc(C(F)(F)F)nn1-c1ccccc1,11.3%,
COc1ccccc1NC(=O)Cn1cccc1-c1nc(-c2ccc(F)cc2)no1,-5.56%,
Cc1ccc(CNC(=O)c2ccc(N3CCC4(CC3)CC(c3cccc(Br)c3)=NO4)c(NC(=O)c3ccco3)c2)cc1,,8.41 µM (active)
Cc1ccccc1OCCSc1nc2ccc(NC(=O)c3cccs3)cc2s1,,5.31 µM (active)
CC(=O)N1CCN(C(=O)C[C@@H]2CCNC[C@@H]2Cc2cc(CSc3ccccc3)on2)CC1,-1%,
CN(C)C[C@@H]1CN(C)C[C@H]1NS(=O)(=O)c1ccc(Br)cc1,,13.3 µM (active)
O=C(Cn1cccc1-c1nc(-c2ccc(F)cc2)no1)NCCc1ccccc1,0.293%,
CN(C)c1cc(N2CCCC(NC(=O)c3ccsc3)C2)ncn1 (centres undefined),17.4%,
Fc1ccc(CN2CC[C@H](c3nc4ccc(C(F)(F)F)cc4[nH]3)C2)cc1F,-9.52% [at 43.1 µM],
COCCNC(=O)C[C@@H]1C[C@H]2O[C@H](CN)[C@@H](O)[C@H]2O1,18.5% [at 57.5 µM],
CN(CC1(C)CCOCC1)C(=O)c1ccoc1,15.7%,
CCOC(=O)c1nnn(-c2nonc2-n2cccc2)c1CN1CCCCC1,,7.5 µM (active)
C=CCNC(=S)N1CCN(c2ccc([N+](=O)[O-])cc2)CC1,,4.22 µM (active)
